# In the supplement of paper PMC6555819:
# Experiments:
# Assay in all cases: PBM binding z-score (relative to random genomic background probes); higher = stronger binding; sequences stand for … in GC…GCGATTGACAGCGTAGAATGAAGG
# [1] = test system: RARb homodimer (NR concentration 270 nM)
# Summary of the method: (§1)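 Random background probes are the reference for binding z-scores. These scores derive from regression-normalized fluorescence on custom Agilent 4×180K protein-binding microarrays incubated 1 h with ligand-free nuclear receptor dimers. Binding was detected with antibodies against each partner (one per run).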
# [2] = test system: RARg:RXRa (NR concentration 270 nM, RXRa partner concentration 90 nM)
# Summary of the method: as §1
# [3] = test system: RARg homodimer (NR concentration 270 nM)
# Summary of the method: as §1
# [4] = test system: RXRa DBDmut IVT, anti-RXR (DBD mutation: RXRa K156A/R161A, NR concentration 90 nM)
# Summary of the method: as §1
# [5] = test system: RXRa homodimer (NR concentration 180 nM)
# Summary of the method: as §1
# [6] = test system: THRa:RXRa (NR concentration 90 nM, RXRa partner concentration 90 nM)
# Summary of the method: as §1
# [7] = test system: THRa homodimer (NR concentration 90 nM)
# Summary of the method: as §1
# [8] = test system: VDR homodimer (NR concentration 270 nM)
# Summary of the method: as §1
Sequence,PBM binding z-score [1],PBM binding z-score [2],PBM binding z-score [3],PBM binding z-score [4],PBM binding z-score [5],PBM binding z-score [6],PBM binding z-score [7],PBM binding z-score [8]
CCTGCTGGGTCATGGTCAGCTAATCTACAGTATG,2.6,3.56,3.65,0.81,2.88,2.04,0.0617,-0.0341
GCCATTAGTTGAAAGGGCAACCGAATGATTCTCG,2.22,1.54,1.32,0.641,1.24,0.595,-0.31,-0.125
CCGACTGGGGCAAGGCTACCATAACGCACAGCCA,0.53,0.348,0.614,-0.842,0.0101,-0.203,-0.4,-0.136
TCTAGTTGGTCAAAGGTCACACACTCGAAATGCG,5.02,7.09,6.36,2.05,7.71,4.06,1.95,2.94
TCTGCTAGGTCAGTTGGTCAGATAACGAGCTGCC,2.62,2.67,3.55,0.564,1.03,1.38,0.154,-0.455
GCTAGCAGGCCATTTGGGTCACTCATTGACGGGC,1.77,0.783,1.14,0.292,0.477,1.69,0.799,0.121
TCGAGTAGGTTACCAATGGGGAATTCAGCTTTCT,-0.273,0.258,-0.0594,0.599,0.509,-0.0396,-1.08,-0.782
